Screening results deposited in PubChem BioAssay by Center for Chemical Genomics, University of Michigan.
TAR Tat displ – HIV-1 TAR-Tat binding disruption | HIV-1 TAR RNA, Tat peptide displacement FRET; active compounds read high | z-score (concentration not given with the values) | 0.6% of 100,000 active | AID 1259389; active = z-score of 3 or more in at least 2 runs
CDC25B-CDK2 inh – human CDC25B-CDK2/CyclinA binding inhibition; HTRF CDC25B-CDK2/CyclinA binding, anti-His/anti-Flag; active compounds read high; P30305+P24941; 0.72% of 94,000 active; z-score (concentration not given with the values); AID 1259370; in the data active = z-score above about 3.2
* marks the source's active call; other numbers are inactive results; ! = not confirmed by another sample. The list is not random: actives were taken first. Their share in the collection is about 0.93%.

What do the screens show for `COc1ccc(C(=O)CSc2nc3n(n2)C(c2cccs2)C2=C(CC(C)(C)CC2=O)N3)cc1` (stereo unspecified)?
TAR Tat displ: 2.8; CDC25B-CDK2 inh: -1.2

How did Cc1cc2c(N)cccc2nn1 do in these assays?
CDC25B-CDK2 inh: 17*

What do the screens show for `O=C(Cn1cnc2c(nc3n2CCCCC3)c1=O)N1CCN(c2ccccc2F)CC1`?
TAR Tat displ: 0.91

What do the screens show for `O=S(=O)(Nc1ncn(Cc2ccc(Cl)cc2)n1)c1ccc(F)c(Cl)c1`?
TAR Tat displ: 0.12; CDC25B-CDK2 inh: -0.68

What do the screens show for `O=c1oc2c(O)c(O)cc3c(=O)oc4c(O)c(O)cc1c4c23`?
TAR Tat displ: 31*!

How did O=C(Nc1c(C(c2ccccc2F)N2CCOCC2)oc2ccccc12)c1ccco1 (stereo unspecified) do in these assays?
TAR Tat displ: 0.25; CDC25B-CDK2 inh: -0.15

How did CN(Cc1ccco1)C(=O)c1cc2c(s1)-c1ccccc1OC2 do in these assays?
TAR Tat displ: 1.1; CDC25B-CDK2 inh: -1.4

What do the screens show for `Cc1ccc(/C(O)=C2/C(=O)C(=O)N(CC3CCCO3)C23C(=O)N(C)c2ccccc23)cc1F` (stereo unspecified)?
TAR Tat displ: 16*; CDC25B-CDK2 inh: 0.18

Results for O=C(O)CCCC(=O)Nc1cccc2cccnc12 ?
TAR Tat displ: 1.4; CDC25B-CDK2 inh: -0.19

What do the screens show for `CCCC(NC(=O)c1noc2c1CCc1sccc1-2)c1cccs1` (stereo unspecified)?
TAR Tat displ: 0.57

Results for CCOc1ccc(Br)cc1CNc1ccc2[nH]c(=O)[nH]c2c1 ?
TAR Tat displ: -4.5; CDC25B-CDK2 inh: 7.5*

Results for CC(=O)N1CCc2c(sc3nc(SCc4ccc(C)cc4)n(CC4CCCO4)c(=O)c23)C1 (stereo unspecified) ?
TAR Tat displ: 1.5; CDC25B-CDK2 inh: -0.66

What do the screens show for `CCNc1cc(N2CCOCC2)c2noc3c2c1C(=O)c1ccccc1-3`?
TAR Tat displ: 11*; CDC25B-CDK2 inh: 1.2

How did N#CC1=C2SCN(C3CCCC3)CN2C(=O)CC1c1cccs1 (stereo unspecified) do in these assays?
TAR Tat displ: 1.3; CDC25B-CDK2 inh: 5.9*

How did COc1ccc(N2CSC3=C(C#N)C(c4ccc(Br)cc4)CC(=O)N3C2)cc1 (stereo unspecified) do in these assays?
TAR Tat displ: -1.4; CDC25B-CDK2 inh: 5.3*

What do the screens show for `O=C(c1[nH]nc2c1COc1ccccc1-2)N1CCOCC1`?
TAR Tat displ: 0.02

What do the screens show for `CC(=O)NC1=NN(C(C)=O)C(c2ccc(Sc3ccc(C)cc3)o2)S1` (stereo unspecified)?
TAR Tat displ: 2; CDC25B-CDK2 inh: -0.44

Results for CC(=O)N1CCOc2ccc(S(=O)(=O)N3CCC(C(=O)NC4CCCC4)CC3)cc21 ?
TAR Tat displ: 17*

How did Cc1cc(Cl)ccc1OCc1cc(=O)n2nc(-c3ccco3)sc2n1 do in these assays?
TAR Tat displ: 13*; CDC25B-CDK2 inh: 1.4

How did O=C(O)c1ccnc(-c2cc(C(=O)O)ccn2)c1 do in these assays?
CDC25B-CDK2 inh: -0.69

Results for Cc1noc(NC(=O)Nc2c(-c3ccccc3Cl)noc2C)c1C ?
CDC25B-CDK2 inh: -2.2

How did Cc1nn(-c2nc3ccccc3[nH]2)c2c1C(c1cc(F)cc(F)c1)CC(=O)N2 (stereo unspecified) do in these assays?
TAR Tat displ: 1.5

Results for O=C(/C=C/c1cccs1)NC(=S)NCc1ccccc1 ?
CDC25B-CDK2 inh: -2

What do the screens show for `CC(C)c1nnc(NC(=O)C(=O)c2c[nH]c3ccccc23)s1`?
TAR Tat displ: 2; CDC25B-CDK2 inh: -1.3

What do the screens show for `CCN1C(=O)C(O)(CC(=O)c2ccc(F)cc2)c2ccccc21` (stereo unspecified)?
TAR Tat displ: -0.4; CDC25B-CDK2 inh: -0.32

Results for COc1ccc(NC(=O)C(C)Sc2nnc(Cc3c(C)nc4ccccn4c3=O)n2C)cc1 (stereo unspecified) ?
TAR Tat displ: -0.14; CDC25B-CDK2 inh: 16*

Results for Cc1nc(-c2ccccc2)sc1C(=O)Nc1sc(C)c(C)c1C#N ?
TAR Tat displ: -4.2; CDC25B-CDK2 inh: -1.2

Results for COc1cccc(C(=O)NC(NC(=S)Nc2ccc(Cl)cc2Cl)C(Cl)(Cl)Cl)c1 (stereo unspecified) ?
CDC25B-CDK2 inh: 2

What do the screens show for `COc1ccc2cc(-n3nc(C)cc3C)c(-n3nc(C)cc3C)cc2c1`?
TAR Tat displ: 0.5; CDC25B-CDK2 inh: -0.19

How did COc1ccc(-c2cc3c4c(C)n(C)c(C)c4c(C)nn3c2)cc1 do in these assays?
TAR Tat displ: 11*; CDC25B-CDK2 inh: 2

What do the screens show for `COc1ccc(CN2CSC3=C(C#N)C(c4cccs4)CC(=O)N3C2)cc1` (stereo unspecified)?
TAR Tat displ: -0.08; CDC25B-CDK2 inh: 4*

How did CC(=O)Oc1ccc(C2Nc3ccc(C(=O)O)cc3C3C=CCC32)c(OC(C)=O)c1 (stereo unspecified) do in these assays?
CDC25B-CDK2 inh: 5.1*

How did COCCCNc1c(-c2ccc(Cl)cc2)c(=O)c1=O do in these assays?
TAR Tat displ: 0.96

Results for CSc1nc2c(c(Nc3cccc(O)c3)n1)CCC2 ?
TAR Tat displ: 0.11; CDC25B-CDK2 inh: 1.2

What do the screens show for `O=C(NCCCN1CCCC1=O)C1CCN(c2nc3ccccc3n3cccc23)CC1`?
TAR Tat displ: 0.32

Results for CCCCOc1ccc2c(=O)c(Oc3ccccc3)coc2c1 ?
CDC25B-CDK2 inh: -0.6

Results for COc1cc(C2Nc3cccc4cccc(c34)N2)ccc1OCc1ccccc1 ?
TAR Tat displ: 0.66; CDC25B-CDK2 inh: -3.1

Results for Cc1ccc(SCC(=O)OCc2cc(=O)n3nc(-c4cccs4)sc3n2)cc1 ?
TAR Tat displ: 0.74

What do the screens show for `COc1ccc(Br)c(-c2nc(-c3ccccc3)no2)c1`?
CDC25B-CDK2 inh: -0.33

What do the screens show for `Cc1cc(C)c(S(=O)(=O)NCCc2csc3nc(-c4cccc(F)c4)nn23)c(C)c1`?
TAR Tat displ: 2.1

What do the screens show for `CC(C)(C)c1ccc(C2Nc3cccc4cccc(c34)N2)cc1`?
TAR Tat displ: 7.1*; CDC25B-CDK2 inh: -0.84

Results for Cc1ccc(Nc2ncnc3ccccc23)cc1C ?
CDC25B-CDK2 inh: 11*!

What do the screens show for `Cc1ccc(C(=O)c2cnc3cc4c(cc3c2N2CCOCC2)OCO4)cc1C`?
TAR Tat displ: 8.8*; CDC25B-CDK2 inh: 1.8

Results for O=C(OC[C@H]1O[C@H](OC(=O)c2cc(O)c(O)c(OC(=O)c3cc(O)c(O)c(O)c3)c2)[C@H](OC(=O)c2cc(O)c(O)c(OC(=O)c3cc(O)c(O)c(O)c3)c2)[C@@H](OC(=O)c2cc(O)c(O)c(OC(=O)c3cc(O)c(O)c(O)c3)c2)[C@@H]1OC(=O)c1cc(O)c(O)c(OC(=O)c2cc(O)c(O)c(O)c2)c1)c1cc(O)c(O)c(OC(=O)c2cc(O)c(O)c(O)c2)c1 ?
TAR Tat displ: 26*

How did CC(C)CN(CC(C)C)S(=O)(=O)c1ccc(CN2C(=O)c3cccnc3C2=O)s1 do in these assays?
TAR Tat displ: -0.49

How did CCC(O)(c1ccc(F)cc1)C(CN1CCOCC1)c1ccc(Cl)cc1 (stereo unspecified) do in these assays?
TAR Tat displ: 0.78; CDC25B-CDK2 inh: -0.33

Results for CCOc1ccc2ncc(S(=O)(=O)c3ccc(C)cc3)c(N3CCCC3)c2c1 ?
TAR Tat displ: 0.15; CDC25B-CDK2 inh: 5.2*

What do the screens show for `c1ccc(-c2ccc(C3Nc4cccc5cccc(c45)N3)cc2)cc1`?
TAR Tat displ: 5.3; CDC25B-CDK2 inh: 0.78

How did COc1ccc2ccccc2c1C1CC(=O)N2CN(Cc3ccco3)CSC2=C1C#N (stereo unspecified) do in these assays?
TAR Tat displ: 0.91; CDC25B-CDK2 inh: 5.8*

Results for CCOc1ccc(-n2ccc(=O)c(C(=O)Nc3nnc(C(C)C)s3)n2)cc1 ?
TAR Tat displ: -0.04; CDC25B-CDK2 inh: 0.16

How did O=C(NCCc1c[nH]c2ccccc12)C1CCCN(c2nc3cccnc3s2)C1 (stereo unspecified) do in these assays?
TAR Tat displ: 0.19

What do the screens show for `Cc1ccccc1C1CC(=O)Nc2c1c(C)nn2-c1nncc(-c2ccc(F)cc2)n1` (stereo unspecified)?
TAR Tat displ: 1.9; CDC25B-CDK2 inh: 0.53
